# In PubChem BioAssay (NCATS):
# Inconclusive results are not listed. A call without a number means that no potency is given here. Activity calls are given as the source filed them. The call rests on the fitted dose curve; in most records, active means well fitted curve in the direction sought with a large enough effect; inconclusive means small, poorly fitted or top-dose-only effect, or another doubt; inactive means no such curve, though single readings can be large; an effect the other way counts as inactive or inconclusive.
# Tests used:
# [1] = HEK-293 Cancer Cell Toxicity qHTS against the NCATS CANVASS Library (AID 1347355); further: nearly all actives have a fitted effect of over 65% in size; further: potency means the concentration at half of the fitted maximal effect; on outcome: series mostly up to about 46 µM
# How it was run: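 First, 1000 cells go into each well and rest for 4 hours. Next, an 11-point dilution range is pinned in. Plates then incubate 72 hours before CellTiter-Glo addition and luminescence reading.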
# [2] = HPAF-II 24hr Apoptosis Induction qHTS against the NCATS CANVASS Library (AID 1347356)
# How it was run: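 Cells seeded at 500 per well, then compounds pin-transferred in an 11-point concentration series. After 24 hours at 37 degrees C, Caspase-Glo 3/7 was added and luminescence measured following 15 min at room temperature.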
# [3] = HEK293 18hr Apoptosis Induction qHTS against the NCATS CANVASS Library (AID 1347357)
# How it was run: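 Cells seeded at 500/well in DMEM + 10% FBS. Compounds pinned, 11 concentrations. 18 h, 37 degrees C/5% CO2. Caspase-Glo 3/7 added, 15 min RT dark, luminescence read.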
# [4] = HPAF-II 12hr Apoptosis Induction qHTS against the NCATS CANVASS Library (AID 1347358)
# How it was run: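 Cells plated at 500 per well are dosed with compound and incubated 12 hours at 37 degrees C. Caspase-Glo 3/7 reagent is added and, after 15 min at room temperature, luminescence proportional to caspase activity is measured.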
# [5] = HEK293 24hr Apoptosis Induction qHTS against the NCATS CANVASS Library (AID 1347359)
# How it was run: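 HEK293 cells, 500 per well, exposed to an 11-point compound series for 24 hours at 37 degrees C. Caspase 3/7 activity read by Caspase-Glo luminescence (DEVD substrate) after 15 min at room temperature.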
# [6] = HPAF-II 18hr Apoptosis Induction qHTS against the NCATS CANVASS Library (AID 1347360)
# How it was run: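 Seed HPAF-II cells at 500/well in DMEM + 10% FBS, pin-transfer compounds, incubate 18 hours at 37 degrees C/5% CO2, add Caspase-Glo 3/7 reagent, wait 15 min, read luminescence.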
# [7] = tested on: NAD(P)H diaphorase (Clostridium kluyveri); assay: Diaphorse counterscreen qHTS: Assay Interference Panel against the NCATS CANVASS Library (AID 1347362)
# How it was run: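 Clostridium kluyveri diaphorase in PBS + 0.01% Tween-20 preincubated 15 min with compounds. Resazurin and NADH then added for 5 min at room temperature in the dark; resorufin fluorescence read (ex 525, em 598).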
# [8] = SDT Cancer Cell Toxicity qHTS against the NCATS CANVASS Library (AID 1347365); further: nearly all actives have a fitted effect of over 60% in size; further: potency means the concentration at half of the fitted maximal effect
# How it was run: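 Cytotoxicity is measured from cellular ATP: compounds in an 11-point concentration series are pinned onto SDT cells, incubated 72 hr at 37C, then CellTiterGlo is added and luminescence read.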
# [9] = qHTS for ATAD5 Agonist screened against the NCATS CANVASS Library (AID 1347367);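 further: luciferase reporter driven by ATAD5 which rises upon DNA damage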
# How it was run: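 HEK293T-ATAD5 luc reporter; 2000 cells/well; 5hr settle; cpd 11-pt qHTS; 16hr 37C 5% CO2 dark; viability by CellTiter-Fluor (AFC fluorescence); then luciferase luminescence, 30min RT.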
# [10] = MCF7 Cancer Cell Toxicity qHTS against the NCATS CANVASS Library (AID 1347369)
# How it was run: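 Cells seeded at 500/well, then compound pinned. Plates incubated 72 hr at 37C, 5% CO2. CellTiterGlo added; luminescence read.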
# [11] = qHTS for ATAD5 Antagonist screened against the NCATS CANVASS Library (AID 1347370);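 further: HEK293T cells carrying an ATAD5 luciferase reporter co-treated with 10 µM 5-fluorouridine; series mostly up to about 46 µM; nearly all actives have a fitted effect of over 65% in size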
# How it was run: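 Compounds (11-point) co-dosed with 10 µM 5-FUrd for 16 h at 37 °C onto HEK293T-ATAD5 luciferase reporter cells. Viability measured by CellTiter-Fluor fluorescence, then ATAD5 reporter signal by luminescence.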
# [12] = J3T Cancer Cell Toxicity qHTS against the NCATS CANVASS Library (AID 1347371)
# How it was run: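 Luminescence from CellTiterGlo, reporting cellular ATP, serves as the viability measure after 72 hr compound treatment of J3T canine glioma cells seeded at 500 cells/well.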
# [13] = target: Nuclear receptor subfamily 1 group I member 3 (Homo sapiens) (UniProt Q14994); assay: qHTS for Constitutive Androstane Receptor (CAR) Agonist screened against the NCATS CANVASS Library (AID 1347373);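 further: every well also contained 1.5 µM PK11195 alongside the test compound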; further: potency means the concentration at half of the fitted maximal effect
# Sequence of Nuclear receptor subfamily 1 group I member 3 (Homo sapiens) (Q14994 whole entry, looked up): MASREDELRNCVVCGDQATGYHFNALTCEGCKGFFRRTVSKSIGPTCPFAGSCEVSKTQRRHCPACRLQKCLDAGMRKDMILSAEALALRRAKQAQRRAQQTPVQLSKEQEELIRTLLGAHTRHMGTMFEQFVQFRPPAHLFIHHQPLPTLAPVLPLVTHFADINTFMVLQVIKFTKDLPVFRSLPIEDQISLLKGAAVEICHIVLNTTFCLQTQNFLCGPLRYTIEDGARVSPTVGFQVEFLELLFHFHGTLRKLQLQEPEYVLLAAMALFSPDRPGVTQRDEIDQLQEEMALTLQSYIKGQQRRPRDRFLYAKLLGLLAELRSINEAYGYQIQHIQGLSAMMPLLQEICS
# How it was run: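 Cells were plated and allowed to attach for 4hr, then dosed with compound in an 11-point series alongside 1.5uM PK11195. After 24hr at 37C, viability was measured fluorometrically and CAR-driven CYP2B6 reporter luminescence was recorded.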
# [14] = qHTS for Hypoxia signaling pathway (HIF-1) agonists against the NCATS CANVASS Library (AID 1347375)
# How it was run: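 Cells plated and rested 5 h, compounds pinned in DMSO across 11 concentrations, incubated 17 h at 37C, loaded with CCF4-AM for 2 h, fluorescence read at 460 and 530 nm, then CellTiter-Glo luminescence measured for viability and normalization.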
# [15] = qHTS for H2AX Agonists against the NCATS CANVASS Library (AID 1347378);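 further: phospho-H2AX S139 level in CHO-K1 lysates by TR-FRET emission ratio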
# How it was run: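 CHO-K1, 1000 cells/well, o/n 37C; cpd several conc, 3 hr 37C, 0.76% DMSO; lyse 30 min RT; cryptate anti-pH2AX(S139) + d2 anti-H2AX, 24 hr RT; HTRF 665/620.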
# [16] = qHTS for Inflammasome Signaling Inhibitors: IL-1-beta AlphaLISA screen against the NCATS CANVASS Library (AID 1347379);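 further: human THP-1 cells primed with LPS then triggered with ATP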
# How it was run: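 Secreted IL-1B from human THP-1 cells quantified by AlphaLISA 16 hr after compound addition (final up to 57.5 uM). A 1 hr compound pretreatment preceded inflammasome activation with 250 ng/mL LPS plus 1.25 mM ATP (final).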
# [17] = qHTS for Activators of p53 Stress Response Pathway screened against the NCATS CANVASS Library (AID 1347388)
# How it was run: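 p53RE-bla HCT-116 cells (4000/well) were pre-incubated for 5 h, then treated with compound (11 points) for 16 h at 37C. After 2 h with CCF4, the 460/530 nm ratio gave reporter activation; CellTiter-Glo measured viability.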
# [18] = qHTS assay for small molecule disruptors of mitochondrial membrane potential screened against the NCATS CANVASS Library (AID 1347389); further: nearly all actives have a fitted effect of over 60% in size; further: potency means the concentration at half of the fitted maximal effect
# How it was run: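 Mitochondrial depolarization in HepG2 cells is scored as a falling aggregate-to-monomer fluorescence ratio after 1 hr compound exposure and 30 min staining with Mito-MPS dye at 37C, each compound tested as an 11-point titration.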
# [19] = qHTS for activators of dead-cell proteases activity screened against the NCATS CANVASS Library (AID 1347392);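 further: luminescence from protease leaking out of membrane-damaged cells cleaving impermeant substrate; rising signal means more cytotoxicity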
# How it was run: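 HepG2, 2000 cells/well, 18 h attach; cpd 11-pt, 5 h 37C 5% CO2; CytoTox-Glo (AAF-aminoluciferin) 15 min RT; luminescence read.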
# [20] = qHTS for inhibitors of Wild type Zika virus screened against the NCATS CANVASS Library (AID 1347396);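 further: ATP luminescence of surviving cells so rescue from viral cell killing; series mostly up to about 46 µM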
# How it was run: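 Vero 766 (African green monkey) cells, 1000 per well, attached overnight, then compounds were added in an 11-point series before wild-type Zika virus infection. After 72 h at 37C, cell viability was read as CellTiter Glo luminescence.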
Compound,Potency [1],outcome [2],Potency [3],Potency [4],Potency [5],Potency [6],Potency [7],Potency [8],Potency [9],Potency [10],Potency [11],Potency [12],Potency [13],outcome [14],Potency [15],Potency [16],Potency [17],Potency [18],Potency [19],outcome [20]
C=C1CCC2C(C)(C(=O)O)CCC(CC/C(C)=C/C(=O)NC(CCC(N)=O)C(=O)O)[C@@]2(C)C1 (some centres undefined),inactive,inactive,inactive,inactive,inactive,inactive,inactive,inactive,inactive,inactive,inactive,inactive,inactive,inactive,inactive,inactive,inactive,inactive,inactive,inactive
COc1ccc(-c2oc3cc(OC)cc(OC)c3c(=O)c2O)cc1,18.7 µM (active),inactive,inactive,inactive,inactive,inactive,inactive,10.5 µM (active),inactive,inactive,,inactive,inactive,inactive,inactive,inactive,inactive,inactive,inactive,inactive
O=C1CC(c2ccc(O)cc2)Oc2cc(O)ccc21 (centres undefined),inactive,inactive,inactive,inactive,inactive,inactive,inactive,,inactive,inactive,inactive,inactive,inactive,inactive,inactive,inactive,inactive,7.41 µM (active),inactive,inactive
O=C1c2c(O)cc(O)cc2OC(c2ccc(O)cc2)C1O (centres undefined),inactive,inactive,inactive,inactive,inactive,inactive,inactive,inactive,inactive,inactive,inactive,inactive,inactive,inactive,,inactive,inactive,11.7 µM (active),inactive,inactive
C=C1[C@@]2(C)CC3C4(C)CCC(O)C(C)(C)C4CCC3(C)[C@]1(C(=O)OC)C(=O)C(C)(O)C2=O (some centres undefined),inactive,inactive,inactive,inactive,inactive,inactive,inactive,inactive,inactive,inactive,inactive,inactive,inactive,inactive,inactive,inactive,inactive,inactive,inactive,inactive
COC1C(C)OC(OCC23C[C@@H]4[C@H](C)CC[C@H]4C4(C=O)CC2C=C(C(C)C)C34C(=O)O)[C@@H](O)[C@H]1O (some centres undefined),inactive,inactive,inactive,inactive,inactive,inactive,inactive,inactive,inactive,inactive,inactive,inactive,inactive,inactive,inactive,inactive,inactive,inactive,inactive,inactive
C[C@@]12CCC[C@@](C)(C(=O)O)[C@H]1C[C@@H](O)[C@@]13C[C@@H](CC[C@@H]21)[C@](C)(O)C3,inactive,inactive,inactive,inactive,inactive,inactive,inactive,inactive,inactive,inactive,inactive,inactive,inactive,inactive,inactive,inactive,inactive,inactive,inactive,inactive
O=c1cc(-c2ccc(O)cc2)oc2cc(O)c([C@@H]3OC(CO)[C@H](O)[C@@H](O)[C@H]3O)c(O)c12 (some centres undefined),inactive,inactive,inactive,inactive,inactive,inactive,inactive,inactive,inactive,inactive,inactive,inactive,inactive,inactive,inactive,inactive,inactive,inactive,inactive,inactive
CC(C)=CCCC(C)(O)[C@H]1CC=C(C)C(O)C1 (some centres undefined),inactive,inactive,inactive,inactive,inactive,inactive,inactive,inactive,inactive,inactive,inactive,inactive,inactive,inactive,inactive,inactive,inactive,inactive,inactive,inactive
C/C=C1/C2=CCCN3C(=O)O[C@H]([C@H]1O)[C@H]23,inactive,inactive,inactive,inactive,inactive,inactive,inactive,inactive,inactive,,inactive,inactive,inactive,inactive,,inactive,inactive,inactive,inactive,inactive
O=C1CC(c2ccc(O)cc2)Oc2ccccc21 (centres undefined),,inactive,inactive,inactive,inactive,inactive,inactive,20.9 µM (active),inactive,inactive,inactive,inactive,23.4 µM (active),inactive,inactive,,,14.8 µM (active),inactive,inactive
C=CC(C)(C)C(=O)[C@@H](C)[C@@H]1CC[C@@](C)(C=C)O1,inactive,inactive,inactive,inactive,inactive,inactive,inactive,inactive,inactive,inactive,inactive,inactive,inactive,inactive,inactive,inactive,inactive,inactive,inactive,inactive
COc1c(O)cc(O)c2c(=O)cc(-c3ccccc3)oc12,inactive,inactive,inactive,inactive,inactive,inactive,inactive,inactive,inactive,inactive,inactive,inactive,inactive,inactive,inactive,,,,inactive,
CO[C@@H](C[C@@H](C)[C@@H](O)/C=C/C=C/CNC(=O)C(C)(C)[C@H](O)\C(C)=C/C=C\C=C\Cc1cnco1)[C@]1(O)[C@@H](C)C(=O)N(C)[C@@]12COC2=O,inactive,inactive,inactive,inactive,inactive,inactive,inactive,inactive,inactive,inactive,inactive,inactive,inactive,inactive,inactive,inactive,inactive,inactive,inactive,inactive
O=C1OC(CCO)c2cccc(O)c21 (centres undefined),inactive,inactive,inactive,inactive,inactive,inactive,inactive,,inactive,inactive,inactive,inactive,inactive,inactive,inactive,inactive,inactive,inactive,inactive,inactive
CC(=O)N[C@H](C)c1nc(/C=C/C=C/C(=O)CC2CC(=O)CC[C@]2(C)O)cs1 (some centres undefined),inactive,inactive,inactive,inactive,inactive,inactive,inactive,inactive,inactive,inactive,inactive,inactive,inactive,inactive,inactive,inactive,inactive,inactive,inactive,inactive
COc1cc2ccc(=O)oc2c(O)c1O[C@@H]1O[C@H](CO)[C@@H](O)[C@H](O)[C@H]1O,inactive,inactive,inactive,inactive,inactive,inactive,inactive,inactive,inactive,inactive,inactive,inactive,inactive,inactive,inactive,,inactive,inactive,inactive,inactive
CC1=C(C)C(=O)OC(C(C)C2(O)CCC3C4C5OC5C5(O)CC=CC(=O)C5(C)C4CCC32C)C1 (centres undefined),,inactive,inactive,inactive,inactive,inactive,inactive,13.2 µM (active),inactive,inactive,inactive,inactive,,inactive,inactive,inactive,inactive,inactive,inactive,inactive
